Measurements from PubChem BioAssay AID1159580 (chemical genetic matrix, 2015).
“And” between values parts separate entries of the source, which are not always exact repeats. Identical values can stand only once. Out of some 5,500 compounds screened, about 2,000 (36%) were called active. Another 18% or so got no clear call; they are omitted. Cut-off read from the data, not from the text of the source: active = normalized growth mostly below about 0.91 (no sharp cut-off); inconclusive = no clear call, values can overlap the other calls; inactive = mostly above about 0.92. The list shows a part of the results.

Assay: chemical genetic growth profiling, strain panel (AID 1159580);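 note: tested at 20 µM; growth read once vehicle control cultures reached saturation at 30 °C; 1 = growth at the plate median or of vehicle wells; lower values mean less growth of the strain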
Conditions: growth OD

Measured: normalized growth

NC(N)=Nc1nc(CSCCC(N)=NS(N)(=O)=O)cs1
inactive: S. cerevisiae deletion strains, locus YKL009W, strain mrt4, stronger effect = lower value 1.04 | S. cerevisiae deletion strains, locus YKL068W, stronger effect = lower value 1.01 | S. cerevisiae deletion strains, locus YKL085W, strain MDH1 (second series), stronger effect = lower value 0.987 | S. cerevisiae deletion strains, locus YKL085W, strain MDH1, stronger effect = lower value 0.987 | S. cerevisiae deletion strains, locus YKL160W, strain elf1, stronger effect = lower value 0.974 | S. cerevisiae deletion strains, locus YKL190W, strain CNB1, stronger effect = lower value 1 | S. cerevisiae deletion strains, locus YKR001C, strain vps1, stronger effect = lower value 1.01 | S. cerevisiae deletion strains, locus YKR026C, strain gcn3, stronger effect = lower value 0.981 | S. cerevisiae deletion strains, locus YKR091W, strain srl3, stronger effect = lower value 0.97 | S. cerevisiae deletion strains, locus YLL001W, strain dnm1, stronger effect = lower value 0.933 | S. cerevisiae deletion strains, locus YLL026W, stronger effect = lower value 0.992 | S. cerevisiae deletion strains, locus YLL041C, strain sdh2, stronger effect = lower value 0.995 | S. cerevisiae deletion strains, locus YLR027C, strain aat2, stronger effect = lower value 0.987 | S. cerevisiae deletion strains, locus YLR039C, strain RIC1, stronger effect = lower value 0.979 | S. cerevisiae deletion strains, locus YLR058C, strain SHM2, stronger effect = lower value 1.02 | S. cerevisiae deletion strains, locus YLR102C, strain apc9, stronger effect = lower value 1.01 | S. cerevisiae deletion strains, locus YLR113W, strain HOG1, stronger effect = lower value 0.97 | S. cerevisiae deletion strains, locus YLR221C, strain rsa3, stronger effect = lower value 0.99 | S. cerevisiae deletion strains, locus YLR258W, strain gsy2, stronger effect = lower value 0.998 | S. cerevisiae deletion strains, locus YLR262C, strain YPT6 (second series), stronger effect = lower value 0.961 | S. cerevisiae deletion strains, locus YLR262C, strain YPT6, stronger effect = lower value 0.979 | S. cerevisiae deletion strains, locus YLR268W, strain sec22, stronger effect = lower value 1.05 | S. cerevisiae deletion strains, locus YLR320W, strain mms22, stronger effect = lower value 1.01 | S. cerevisiae deletion strains, locus YLR330W, strain CHS5, stronger effect = lower value 0.996 | S. cerevisiae deletion strains, locus YLR342W, strain FKS1 (second series), stronger effect = lower value 1.02 | S. cerevisiae deletion strains, locus YLR342W, strain FKS1, stronger effect = lower value 0.983 | S. cerevisiae deletion strains, locus YLR357W, strain rsc2, stronger effect = lower value 1.04 | S. cerevisiae deletion strains, locus YLR370C, strain arc18, stronger effect = lower value 0.972 | S. cerevisiae deletion strains, locus YLR371W, strain rom2, stronger effect = lower value 1.01 | S. cerevisiae deletion strains, locus YLR384C, strain iki3, stronger effect = lower value 0.963 | S. cerevisiae deletion strains, locus YLR418C, strain cdc73, stronger effect = lower value 0.999 | S. cerevisiae deletion strains, locus YML016C, strain PPZ1, stronger effect = lower value 0.997 | S. cerevisiae deletion strains, locus YML032C, strain rad52, stronger effect = lower value 1.02 | S. cerevisiae deletion strains, locus YML120C, strain ndi1, stronger effect = lower value 0.977 | S. cerevisiae deletion strains, locus YML124C, strain tub3, stronger effect = lower value 1 | S. cerevisiae deletion strains, locus YMR058W, strain fet3, stronger effect = lower value 0.991 | S. cerevisiae deletion strains, locus YMR078C, strain ctf18, stronger effect = lower value 1.02 | S. cerevisiae deletion strains, locus YMR125W, strain sto1, stronger effect = lower value 0.956 | S. cerevisiae deletion strains, locus YMR129W, stronger effect = lower value 0.99 | S. cerevisiae deletion strains, locus YMR205C, strain PFK2, stronger effect = lower value 0.988 | S. cerevisiae deletion strains, locus YMR223W, strain ubp8, stronger effect = lower value 1.01 | S. cerevisiae deletion strains, locus YMR231W, strain pep5, stronger effect = lower value 0.971 | S. cerevisiae deletion strains, locus YMR263W, strain SAP30, stronger effect = lower value 1.01 | S. cerevisiae deletion strains, locus YMR307W, strain GAS1, stronger effect = lower value 0.95 | S. cerevisiae deletion strains, locus YNL067W, strain RPL9B, stronger effect = lower value 1.01 | S. cerevisiae deletion strains, locus YNL071W, strain lat1, stronger effect = lower value 0.996 | S. cerevisiae deletion strains, locus YNL128W, strain TEP1, stronger effect = lower value 1.01 | S. cerevisiae deletion strains, locus YNL153C, strain GIM3, stronger effect = lower value 1.01 | S. cerevisiae deletion strains, locus YNL175C, strain NOP13, stronger effect = lower value 1.01 | S. cerevisiae deletion strains, locus YNL183C, strain NPR1, stronger effect = lower value 0.931 | S. cerevisiae deletion strains, locus YNL197C, strain WHI3, stronger effect = lower value 1.01 | S. cerevisiae deletion strains, locus YNL209W, strain ssb2, stronger effect = lower value 0.993 | S. cerevisiae deletion strains, locus YNL224C, strain SQS1, stronger effect = lower value 0.986 | S. cerevisiae deletion strains, locus YNL233W, strain BNI4, stronger effect = lower value 1.01 | S. cerevisiae deletion strains, locus YNL248C, strain rpa49, stronger effect = lower value 0.994 | S. cerevisiae deletion strains, locus YNL250W, strain rad50, stronger effect = lower value 1 | S. cerevisiae deletion strains, locus YNL271C, strain bni1, stronger effect = lower value 1.01 | S. cerevisiae deletion strains, locus YNL298W, strain CLA4, stronger effect = lower value 1.02 | S. cerevisiae deletion strains, locus YNL307C, strain MCK1, stronger effect = lower value 1.01 | S. cerevisiae deletion strains, locus YNL322C, strain KRE1 (second series), stronger effect = lower value 0.963 | S. cerevisiae deletion strains, locus YNL322C, strain KRE1, stronger effect = lower value 1 and 1.01 | S. cerevisiae deletion strains, locus YNR049C, strain mso1, stronger effect = lower value 0.972 | S. cerevisiae deletion strains, locus YNR052C, strain pop2, stronger effect = lower value 1.02 | S. cerevisiae deletion strains, locus YOL006C, strain TOP1, stronger effect = lower value 1.06 | S. cerevisiae deletion strains, locus YOL012C, strain htz1 0.851 | S. cerevisiae deletion strains, locus YOL147C, strain pex11, stronger effect = lower value 1.01 | S. cerevisiae deletion strains, locus YOR001W, strain rrp6, stronger effect = lower value 0.972 | S. cerevisiae deletion strains, locus YOR061W, strain CKA2, stronger effect = lower value 1 | S. cerevisiae deletion strains, locus YOR069W, strain VPS5, stronger effect = lower value 1.01 | S. cerevisiae deletion strains, locus YOR070C, strain gyp1, stronger effect = lower value 0.982 | S. cerevisiae deletion strains, locus YOR080W, strain dia2, stronger effect = lower value 0.97 | S. cerevisiae deletion strains, locus YOR083W, strain WHI5 (second series), stronger effect = lower value 0.992 | S. cerevisiae deletion strains, locus YOR083W, strain WHI5, stronger effect = lower value 0.965 | S. cerevisiae deletion strains, locus YOR106W, strain vam3, stronger effect = lower value 0.96 | S. cerevisiae deletion strains, locus YOR136W, strain idh2, stronger effect = lower value 1 | S. cerevisiae deletion strains, locus YOR144C, strain elg1, stronger effect = lower value 1.01 | S. cerevisiae deletion strains, locus YOR184W, strain ser1, stronger effect = lower value 1 | S. cerevisiae deletion strains, locus YOR231W, strain MKK1, stronger effect = lower value 0.959 | S. cerevisiae deletion strains, locus YOR265W, strain rbl2, stronger effect = lower value 0.986 | S. cerevisiae deletion strains, locus YOR270C, strain vph1, stronger effect = lower value 0.966 | S. cerevisiae deletion strains, locus YOR290C, strain snf2, stronger effect = lower value 1 | S. cerevisiae deletion strains, locus YOR316C, strain cot1, stronger effect = lower value 1 | S. cerevisiae deletion strains, locus YPL051W, strain arl3, stronger effect = lower value 0.99 | S. cerevisiae deletion strains, locus YPL055C, strain LGE1, stronger effect = lower value 0.97 | S. cerevisiae deletion strains, locus YPL078C, strain atp4, stronger effect = lower value 0.968 | S. cerevisiae deletion strains, locus YPL106C, strain sse1, stronger effect = lower value 0.999 | S. cerevisiae deletion strains, locus YPL240C, strain hsp82, stronger effect = lower value 1 | S. cerevisiae deletion strains, locus YPL241C, strain CIN2, stronger effect = lower value 0.997 and 1.01 | S. cerevisiae deletion strains, locus YPL256C, strain CLN2, stronger effect = lower value 0.961 | S. cerevisiae deletion strains, locus YPR119W, strain clb2, stronger effect = lower value 1 | S. cerevisiae deletion strains, locus YPR141C, strain kar3, stronger effect = lower value 1 | S. cerevisiae deletion strains, locus YPR163C, strain tif3, stronger effect = lower value 1.02 | S. cerevisiae deletion strains, locus YPR167C, strain met16, stronger effect = lower value 1.01 | S. cerevisiae deletion strains, strain wtn01, stronger effect = lower value 1.02 | S. cerevisiae strains, strain wild type, stronger effect = lower value 1
